Measurements taken from PubChem BioAssay.
Calls of active or inactive are those of the source.

What was measured:
Albumin (Bos taurus) = Albumin (Bos taurus) (UniProt P02769); assay: compounds binding labelled BSA control protein – biochemical, small-molecule microarray, Alexa647 label, 635/667 nm fluorescence, artefact control for SMM control protein annotation, profiling panel (AID 1118); conditions: BSA-A647 binding, fluorescence 635 nm, higher = more signal;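 further: score merges 667 nm emission intensity and signal-to-noise per printed compound spot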
Chain of Albumin (Bos taurus) (P02769 whole entry, looked up): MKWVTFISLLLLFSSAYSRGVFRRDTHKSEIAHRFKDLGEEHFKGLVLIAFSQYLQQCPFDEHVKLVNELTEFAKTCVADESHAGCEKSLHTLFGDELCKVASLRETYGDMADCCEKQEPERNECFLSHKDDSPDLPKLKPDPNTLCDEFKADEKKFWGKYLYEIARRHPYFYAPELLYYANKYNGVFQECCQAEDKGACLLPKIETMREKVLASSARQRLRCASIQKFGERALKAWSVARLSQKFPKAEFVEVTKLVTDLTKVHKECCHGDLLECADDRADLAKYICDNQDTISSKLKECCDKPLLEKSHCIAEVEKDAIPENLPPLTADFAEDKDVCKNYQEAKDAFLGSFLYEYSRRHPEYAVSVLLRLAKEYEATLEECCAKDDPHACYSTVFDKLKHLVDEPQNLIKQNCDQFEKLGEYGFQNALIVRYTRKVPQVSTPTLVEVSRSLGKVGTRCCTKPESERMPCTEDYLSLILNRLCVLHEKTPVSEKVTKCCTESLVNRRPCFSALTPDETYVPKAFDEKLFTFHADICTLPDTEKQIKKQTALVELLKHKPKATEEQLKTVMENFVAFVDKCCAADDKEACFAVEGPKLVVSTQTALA

[1] = probe aXIP binding to arrayed compounds – biochemical, NeuroSMM set, 635/667 nm fluorescence, primary screen (AID 1119); conditions: small-molecule microarray, higher = more signal, called active from +8 up or from −8 down;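 further: probe is the protein aXip251-270 applied at 1 µg/mL to compound-printed slides; binding of probe to printed compounds measured as 667 nm fluorescence plus signal to noise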
[2] = probe aNOTCH3 binding on compound microarray – biochemical, small-molecule microarray, 635/667 nm fluorescence, primary screen (AID 1120); conditions: higher = more signal;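 further: probe is a biotin-tagged antibody raised against NOTCH3 rather than NOTCH3 protein; score merges spot fluorescence near 667 nm with spot signal to noise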
[3] = probe aNOTCH2 binding on compound microarray – biochemical, small-molecule microarray, 635/667 nm fluorescence, primary screen (AID 1121); conditions: higher = more signal;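 further: score merges feature fluorescence read at 667 nm with its signal to noise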
[4] = target: Carbonic anhydrase 2 (Homo sapiens) (UniProt P00918); assay: compounds binding carbonic anhydrase 2 – biochemical, small-molecule microarray, Alexa647-labelled CAII, profiling panel (AID 1122); conditions: CAII-A647 binding fluorescence, higher = more signal
[5] = COS7 lysate on small-molecule microarray, probe aHis, 635 nm (AID 1123); conditions: COS7 cell lysate, fluorescence, higher = more signal;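 further: z-score combines 667nm fluorescence intensity with signal-to-noise per printed compound spot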
[6] = probe aLAP1 signal on lysate-treated microarray – cell lysate, small-molecule microarray, COS7 lysate, primary screen (AID 1124); conditions: probe aLAP1, fluorescence, higher = more signal;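 further: lysate comes from COS7 cells expressing LAP1 and is applied at 0.3 µg/mL; score merges spot fluorescence near 667 nm with signal-to-noise over triplicate slides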
Sam68 (KHDRBS1) = assay: compounds binding KHDRBS1 protein – biochemical, small-molecule microarray, 635 nm fluorescence, primary screen (AID 1125); conditions: higher = more signal;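 further: score merges 667 nm channel intensity with signal to noise over triplicate slides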
[7] = tested on: Chordin-like protein 2 (CHRDL2); assay: compounds binding chordin-like 2 – biochemical, small-molecule microarray, 635 nm fluorescence, primary screen (AID 1126); conditions: fluorescence 635 nm, higher = more signal;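 further: printed compound slides probed with Chrdl2 protein at 4 µg/mL for 1 h at 4 C; score merges 667 nm emission intensity with signal to noise over three replicate slides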
[8] = target: Concanavalin-A (Canavalia ensiformis) (UniProt P02866); assay: compounds binding concanavalin A lectin – biochemical, small-molecule microarray, Alexa647 label, 635 nm, artefact control for SMM control protein annotation, primary screen (AID 1127); conditions: ConA-A647 binding fluorescence, higher = more signal;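 further: z combines 667 nm emission intensity with signal-to-noise across three replicate slides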
Chain of Concanavalin-A (Canavalia ensiformis) (P02866 whole entry, looked up): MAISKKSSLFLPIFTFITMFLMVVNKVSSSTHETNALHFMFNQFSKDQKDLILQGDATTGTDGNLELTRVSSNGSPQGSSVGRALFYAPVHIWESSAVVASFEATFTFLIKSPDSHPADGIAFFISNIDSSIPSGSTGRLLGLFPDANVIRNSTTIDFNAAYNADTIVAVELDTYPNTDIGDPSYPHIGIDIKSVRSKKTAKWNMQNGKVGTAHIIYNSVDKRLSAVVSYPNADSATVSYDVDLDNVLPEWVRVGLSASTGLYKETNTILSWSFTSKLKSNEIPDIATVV

Compound	composite z-score (Albumin (Bos taurus))	composite Z-score [1]	composite z-score [2]	composite z-score [3]	composite z-score [4]	composite z-score [5]	composite z-score [6]	composite z-score (Sam68 (KHDRBS1))	composite z-score [7]	composite z-score [8]
COC(=O)C1=CC(CCCO)=CC(c2cccs2)N(C)C=C1C(=O)OC (stereo not given)	0.445	0.156 (inactive)	-0.0879	-0.115	0.869	1.17	-0.371	-0.213	-0.44	0.34
CC1=C2[C@@H](CCc3ccccc3)OB(O)C[C@@H]2[C@@H]2C(=O)N(Cc3ccccc3)C(=O)[C@@H]2C1	0.415	0.831 (inactive)	-0.145	-0.0735	0.585	0.328	-0.294	0.227	0.226	0.948
CCOC(=O)C1=CC[C@@H](c2ccccc2)N(S(=O)(=O)c2ccc(C)cc2)[C@H]1c1ccccc1	0.831	-0.563 (inactive)	0.107	-0.0806	0.453	0.69	-0.561	0.749	-0.221	1.07
COCC(=C=CC[C@H](O)c1ccc(CO)o1)CCO	0.0697	0.701 (inactive)	0.0066	-0.14	0.748	1.27	-0.0497	0.601	0.0549	0.494
CO[C@H]1O[C@H](CO)[C@@H](OC(=O)Nc2ccc(Br)cc2)[C@@H]2OC(=O)[C@@H](Cc3ccccc3)C/C=C/C[C@H](Cc3ccccc3)C(=O)O[C@@H]12	0.771	-1.09 (inactive)	0.11	-0.0601	0.635	1.65	0.0964	0.968	-0.173	0.516
COCC(=C=CC[C@H](O)c1ccc(OCCO)cc1)CCO	-0.173	-0.321 (inactive)	-0.0298	0.0312	0.736	0.368	0.342	0.763	0.262	-0.155
COC(=O)[C@@]1(Cc2ccccc2)[C@H]2c3cc(C(=O)N4CCCC4)n(CCc4ccccn4)c3C[C@H]2CN1C(=O)c1ccccc1	1.06	-1.17 (inactive)	0.682	0.133	0.88	3.46	0.589	0.761	-0.607	0.606
CCCC[C@@H](O)C1=C(COC)C[C@H]2C(=O)N(C)C(=O)[C@H]2[C@H]1CO	0.277	0.0275 (inactive)	-0.139	-0.217	0.183	-0.419	0.0048	-0.0046	0.831	0.256
CC(C)NC(=O)[C@@]1(C)c2ccccc2C(=O)N(Cc2ccc(OC(F)(F)F)cc2)[C@H]1c1ccc(CO)cc1	0.484	-0.263 (inactive)	-0.367	-0.0995	0.607	1.54	0.173	0.844	-1.02	-0.04
NC(=O)NCC#Cc1ccc2c(c1)[C@]1(C(=O)N2)[C@H](c2ccccc2OCCO)N2[C@H](c3ccccc3)[C@H](c3ccccc3)OC(=O)[C@H]2[C@@H]1C(=O)O	0.276	0.155 (inactive)	-0.245	-0.0772	0.496	0.259	0.931	0.293	-0.128	0.96
O=C(O)[C@@H]1[C@@H]2C(=O)N(c3ccccc3)C(=O)[C@@H]2C[C@@H]1Sc1ccccc1	-0.037	0.0618 (inactive)	-0.0932	-0.0572	0.526	0.796	0.627	-0.983	-1.06	-0.607
CCOC(=O)C1=C[C@@H](C(C)C)N(S(=O)(=O)c2ccc(C)cc2)[C@H]1c1ccc(C(F)(F)F)cc1	0.665	0.559 (inactive)	0.256	-0.0438	0.173	2.52	0.327	1.31	0.106	1.05
[N-]=[N+]=NCc1ccccc1C[C@@]1(C(N)=O)N=C(c2ccc(OCCCO)cc2)O[C@@H]1c1ccccc1	1.09	0.294 (inactive)	0.0762	0.0341	0.693	2.83	0.368	1.3	-1.38	0.341
C=C[C@@H](OC)[C@H](OC(=O)Nc1ccc(OC)cc1)c1ccc(O)c(F)c1	-0.715	0.656 (inactive)	-0.0581	-0.2	0.268	1.93	0.117	0.21	0.746	-0.728
CCOC(=O)[C@@H]1CCCCN1C(=O)C(=O)OC	0.145	-0.587 (inactive)	-0.0431	-0.274	-0.177	0.226	0.193	0.322	-0.0507	0.131
COc1ccc(C#Cc2ccc3c(c2)[C@]2(C(=O)N3)[C@H](c3ccc(O)cc3)N3[C@H](c4ccccc4)[C@H](c4ccccc4)OC(=O)[C@H]3[C@@H]2C(=O)Nc2nc3ccccc3s2)cc1	0.67	0.276 (inactive)	-0.014	0.117	0.61	2.47	0.98	1.29	0.428	1.08
[N-]=[N+]=NCc1ccccc1[C@H]1OC(c2ccc(OCCCO)cc2)=N[C@@]1(Cc1ccccc1N=[N+]=[N-])C(=O)NCC(O)CO (stereo not given in full)	0.992	0.095 (inactive)	0.483	-0.0859	0.7	1.8	0.0939	1.3	-0.603	1.09
C=C[C@H]1C(C(=O)OCC)=CC[C@@H](c2ccccc2)N1S(=O)(=O)c1ccc(C)cc1	0.644	-0.176 (inactive)	0.382	-0.0345	0.627	1.67	0.516	1.1	0.218	0.789
COCCCNC(=O)[C@@H]1c2ccccc2C(=O)N(C(C)C)[C@H]1c1ccc(CO)cc1	0.0913	0.0178 (inactive)	0.0577	-0.125	0.25	-0.756	-0.366	0.0457	-0.0306	0.856
COc1ccc([Si](C)(C)[C@@H]2[C@@H](CC(=O)N(CCO)Cc3ccccc3)O[C@]3(C(=O)N(Cc4cccc(N5CCCCC5=O)c4)c4ccccc43)[C@H]2C)cc1	0.11	0.42 (inactive)	-0.22	-0.131	0.52	1.86	-0.104	0.646	0.905	1.03
C=C(C(=O)CC[C@H](OC(=O)c1ccccc1-c1ccccc1C(=O)O)c1cccc(OCCO)c1)C(C)C	0.688	-0.302 (inactive)	-0.185	-0.162	0.696	0.715	0.2	-0.192	-0.0748	0.0561
O=C(Cc1ccccc1)[C@H]1C2C=CCCC(c3ccccc3)=C2CN1Cc1ccccc1 (stereo not given in full)	-0.567	-0.041 (inactive)	-0.166	-0.179	-0.302	-0.328	0.0448	-0.299	0.23	-0.22
CCCCC(O)C1C=CC2C(=O)N(C)C(=O)C2N1N(c1ccccc1)c1ccccc1 (stereo not given)	0.878	0.418 (inactive)	0.183	0.0203	0.797	2.73	0.923	1.32	-0.711	1.1
